Rows were chosen to be rich in hits. Some 2.9% of all compounds tested hit in one or more screens of this group.
Pol iota inh: qHTS for Inhibitors of Polymerase Iota; Pol iota fluorescent replication assay, 10 min; Potency, µM (doses to about 115 µM), without a hit: at the top dose activity, negative = inhibition, most hits filed as inhibitors; actives 1% (n = 390,000); DNA polymerase iota (Homo sapiens), Q9UNA4; also: potency is read from the fitted curve at half-maximal effect
Target sequence (Q9UNA4 whole entry, looked up): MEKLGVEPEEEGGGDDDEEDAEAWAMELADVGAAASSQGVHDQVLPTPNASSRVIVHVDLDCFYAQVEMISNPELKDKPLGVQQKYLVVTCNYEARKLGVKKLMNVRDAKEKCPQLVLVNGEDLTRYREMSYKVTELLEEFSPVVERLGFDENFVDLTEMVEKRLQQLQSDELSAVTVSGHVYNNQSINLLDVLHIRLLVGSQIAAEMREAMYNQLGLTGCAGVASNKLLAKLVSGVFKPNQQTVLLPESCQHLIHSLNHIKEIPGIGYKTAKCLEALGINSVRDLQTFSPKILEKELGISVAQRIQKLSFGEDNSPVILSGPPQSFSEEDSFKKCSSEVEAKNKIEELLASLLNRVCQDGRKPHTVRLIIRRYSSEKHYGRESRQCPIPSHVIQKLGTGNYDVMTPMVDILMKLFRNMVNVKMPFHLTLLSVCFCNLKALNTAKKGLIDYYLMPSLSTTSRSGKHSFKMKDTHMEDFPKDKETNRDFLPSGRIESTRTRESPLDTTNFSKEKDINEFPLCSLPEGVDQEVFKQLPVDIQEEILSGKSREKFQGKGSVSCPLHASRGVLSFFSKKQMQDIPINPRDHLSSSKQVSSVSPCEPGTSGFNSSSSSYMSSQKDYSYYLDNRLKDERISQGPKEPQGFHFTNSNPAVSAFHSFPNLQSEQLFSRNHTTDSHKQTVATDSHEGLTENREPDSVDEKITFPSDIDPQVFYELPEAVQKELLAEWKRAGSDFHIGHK
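Pol iota at 10 nM preincubated 15 min with compounds at room temperature; reaction started with fluorescent substrate, 50 nM final. Fluorescence read kinetically at 0 and 10 min; buffer-only wells as negative control.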
Pol kappa inh-1: qHTS for Inhibitors of Polymerase Kappa | purified Pol kappa, fluorescent DNA synthesis assay, 10 min | AID 588579, 2011 | actives 0.53% (n = 400,000) | Potency, µM (top dose mostly 107 µM), without a hit: top-dose activity, negative = inhibition, most hits filed as inhibitors; also: potency is read from the fitted curve at half-maximal effect; % is scaled to controls: 0 for no effect and ±100 for the full control effect
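Activity was followed as the change in fluorescence between reads at 0 and 10 min after starting the reaction with 50 nM substrate. Beforehand, 10 nM polymerase had been preincubated with compound for 15 min at room temperature.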
Pol beta inh-1: qHTS Assay for Inhibitors of DNA Polymerase Beta | actives 1.3% (n = 340,000) | P06746 | Potency, µM (top dose mostly 114 µM), inactives show at the highest dose activity change, negative = inhibition, hits mostly inhibitors | AID 485314, 2010 | Pol beta primer extension/strand displacement, fluorescence kinetic; also: potency is read from the fitted curve at half-maximal effect; % is scaled to controls: 0 for no effect and ±100 for the full control effect
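Curves were derived by four-parameter Hill fits of normalized qHTS data. The kinetic fluorescent primer-extension read was taken at 0 and 10 min after 50 nM substrate, following a 15 min room-temperature preincubation of 10 nM enzyme with compounds.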
Pol eta inh-1: qHTS for Inhibitors of Polymerase Eta; recombinant Pol eta, fluorescent DNA replication assay; Potency, µM (highest dose often 114 µM), for the others: top-dose activity change, negative = inhibition, usual class: inhibitors; actives 1.2% (n = 390,000); also: potency is read from the fitted curve at half-maximal effect; % is scaled to controls: 0 for no effect and ±100 for the full control effect
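Fluorescent replication assay: 50 nM final substrate added after a 15 min room-temperature compound preincubation with 10 nM enzyme. Signal taken at 0 min and again at 10 min.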
PI5P4Ka inh: qHTS for Inhibitors of phosphatidylinositol 5-phosphate 4-kinase (PI5P4K). PI5P4Kalpha enzyme, ADP-Glo luminescence, 60 min; active compounds read low. max response, %. AID 652105, 2013. Phosphatidylinositol 5-phosphate 4-kinase type-2 alpha (Homo sapiens), P48426. actives 1.2% (n = 330,000); active = max response of -50% or lower; inconclusive = between -30% and -50%; inactive = -30% or higher; also: value at the top dose of about 77 µM; % is scaled to controls: 0 for no effect and ±100 for the full control effect
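Quantitative HTS of the MLSMR library against PI5P4Kalpha with substrate. ATP added last at 5 microM final; room temperature, 60 minutes. Remaining ATP depleted, ADP converted and read as luminescence.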
12-LOX inh: Primary qHTS assay for inhibitors of human arachidonate 12S-lipoxygenase (ALOX12): Round 2; Polyunsaturated fatty acid lipoxygenase ALOX12 (Homo sapiens), P18054; purified 12hLO, xylenol orange hydroperoxide absorbance; Potency, µM (series often up to 108 µM), for inactives: top-dose activity change, negative = inhibition, hits mostly inhibitors; actives 1.1% (n = 580,000); AID 1671190, 2021; also: potency is read from the fitted curve at half-maximal effect; % is scaled to controls: 0 for no effect and ±100 for the full control effect
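Hydroperoxide product was detected by ferrous iron/xylenol orange as the 573 to 405 nm absorbance ratio. Arachidonic acid at 40 uM (final) was turned over for 30 min at room temperature by 150 nM human 12hLO, pH 7.0 Hepes buffer, after 15 min compound preincubation.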
Pol beta inh-2: Inhibitors of DNA Polymerase Beta: Hit validation; shares compounds with Pol beta inh-1; Pol beta primer extension/strand displacement, fluorescence kinetic; Potency, µM, usual class: inhibitors; actives 87% (n = 250); AID 540280, 2011; calls by dose curve; also: potency is read from the fitted curve at half-maximal effect
Klenow counter: Inhibitors of DNA Polymerase Beta: Hit Validation in Klenow Fragment Assay. 250 tested, under 10 active. Klenow exo- polymerase counter-screen, fluorescent DNA substrate. activity change, negative = inhibition, % at 57.1 µM. shares compounds with Pol beta inh-1
HIV RT inh: Inhibitors of DNA Polymerase Beta: Hit Validation in HIV-RT Assay; shares compounds with Pol beta inh-1; 250 tested, under 10 active; AID 540301, 2011; activity % (negative = inhibition, positive = activation), % at 57.1 µM; HIV-1 RT polymerase activity, counter-screen
POLB valid: Inhibitors of DNA Polymerase Beta: Hit Validation in Radiolabeled Extension Assay; shares compounds with Pol beta inh-1; radiolabeled primer extension gel assay, phosphorimager; inhibition, % at 10 µM; actives 91% (n = 110);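 active = inhibition at 10 µM of 30% or more; inconclusive = no clear call, values can overlap the other calls; inactive = inhibition at 10 µM under 30%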
TbPGK inh: qHTS for inhibitors of Phosphogylcerate Kinase: Hit Validation Screen; shares compounds with Pol kappa inh-1; actives 79% (n = 500); TbPGK coupled GAPDH assay, Kinase-Glo luminescence; Potency, µM (doses to about 57.5 µM), for the others: at the highest dose activity change, negative = inhibition, actives largely listed as inhibitors; also: potency is read from the fitted curve at half-maximal effect; % is scaled to controls: 0 for no effect and ±100 for the full control effect; nearly all actives have a fitted effect of over 65% in size
Pol iota confirm: qHTS for Inhibitors of Polymerase Iota: Confirmatory Assay for Cherry-picked Compounds | AID 720496, 2013 | actives 77% (n = 1,500) | shares compounds with Pol kappa inh-1 | Potency, µM, hits mostly inhibitors | Pol iota primer extension, TAMRA/BHQ fluorescence; also: potency is read from the fitted curve at half-maximal effect
Pol kappa inh-2: qHTS for Inhibitors of Polymerase Kappa: Confirmatory Assay for Cherry-picked Compounds. shares compounds with Pol eta inh-1. purified Pol-kappa, fluorescent strand-displacement substrate. Potency, µM, usual class: inhibitors. actives 76% (n = 920). AID 720501, 2013; also: potency is read from the fitted curve at half-maximal effect
Pol eta inh-2: qHTS for Inhibitors of Polymerase Eta: Confirmatory Assay for Cherry-picked Compounds. shares compounds with Pol eta inh-1. Potency, µM, actives largely listed as inhibitors. AID 720502, 2013. actives 64% (n = 2,600). Pol eta primer extension, TAMRA/BHQ fluorescence, 10 min; also: potency is read from the fitted curve at half-maximal effect
The depositor's hits bear a star; [ ] = dose if it differs, or a comment. Unless noted, calls follow the shape of the dose curve; as a rule, active = well fitted curve in the direction sought with a large enough effect; inconclusive = small, poorly fitted or top-dose-only effect, or another doubt; inactive = no such curve, though single readings can be large; an effect the other way counts as inactive or inconclusive.

Screening CC(c1nc2ccccc2s1)N(C)S(=O)(=O)/C=C/c1ccccc1 (centres undefined) returned 12-LOX inh -23%.
`COc1ccc(-c2cc(=O)oc3c(O)c(O)ccc23)cc1` gave Pol iota inh inconclusive, Pol kappa inh-1 inconclusive, Pol beta inh-1 10µM*, Pol eta inh-1 7.9µM*, PI5P4Ka inh -17, 12-LOX inh 1.1µM*, Pol beta inh-2 6.3*, Klenow counter -9, HIV RT inh 17, TbPGK inh 9.2µM*, Pol iota confirm 67* and Pol eta inh-2 inconclusive.
For CCCCCCOc1ccc(C(=O)CCC(=O)O)cc1 the results were 12-LOX inh 12%.
CC(C)Cn1nc(C(=O)Nc2nc(-c3ccc4c(c3)OCCO4)cs2)c2ccccc2c1=O was read as 12-LOX inh 10%.
Screening CN(CC(=O)NC(=O)NCc1ccco1)Cc1nc2ccccc2c(=O)[nH]1 returned Pol iota inh 25µM*, Pol kappa inh-1 inconclusive, Pol beta inh-1 20µM*, Pol eta inh-1 inconclusive, 12-LOX inh 12%, Pol beta inh-2 35*, Klenow counter -26, HIV RT inh 37, POLB valid 83*, Pol iota confirm 60* and Pol eta inh-2 inconclusive.
For CCCc1cc(=O)oc2cc(OCC(=O)Nc3ccc(C(=O)N(C)C)cc3)ccc12 the results were 12-LOX inh 1%.
For COc1ccc(NC(=O)Cn2ncc(Cl)c(Cl)c2=O)cc1S(=O)(=O)N1CCOCC1 the results were Pol iota inh 20µM*, Pol kappa inh-1 45µM*, Pol beta inh-1 10µM*, Pol eta inh-1 7.1µM*, PI5P4Ka inh -78*, 12-LOX inh -26%, Pol beta inh-2 32*, Klenow counter -6, HIV RT inh inconclusive, POLB valid 98*, Pol iota confirm 67* and Pol eta inh-2 76*.
For O=C(N/N=C/c1ccco1)c1cccc(N2Cc3ccccc3C2)c1 the results were Pol iota inh 10µM*, Pol kappa inh-1 35µM*, Pol beta inh-1 13µM*, Pol eta inh-1 7.9µM*, PI5P4Ka inh -88*, 12-LOX inh -12%, Pol beta inh-2 16*, Klenow counter -14, HIV RT inh 20, Pol iota confirm 42*, Pol kappa inh-2 17* and Pol eta inh-2 43*.
Screening CCOC(=O)c1cnc(-n2[nH]c(C)cc2=O)[nH]c1=O returned Pol iota inh 0.89µM*, Pol kappa inh-1 8.9µM*, Pol beta inh-1 3.2µM*, Pol eta inh-1 inconclusive, PI5P4Ka inh 2, 12-LOX inh -7%, Pol beta inh-2 32*, Klenow counter -30, HIV RT inh 8, POLB valid 89*, Pol iota confirm 27* and Pol eta inh-2 11*.
`COc1cc(/C=C/c2nc3ccccc3c(=O)[nH]2)cc(Cl)c1O` gave Pol iota inh 33%, Pol kappa inh-1 -1%, Pol beta inh-1 inconclusive, Pol eta inh-1 inconclusive, PI5P4Ka inh 5, 12-LOX inh -12% and Pol iota confirm inconclusive.
Screening Cc1oc(-c2nc(C#N)c(NC(C)c3ccccc3)o2)cc1S(=O)(=O)N1CCOCC1 (centres undefined) returned 12-LOX inh -3%.
Screening CC(C)(C)c1cc(C(C)(C)C)c2oc(=O)c(-c3nc4ccc(C(=O)O)cc4[nH]3)cc2c1 returned Pol iota inh 4%, Pol kappa inh-1 2%[60.1 µM], Pol beta inh-1 -3%, Pol eta inh-1 -20% and 12-LOX inh inconclusive.
Cc1nnc(NC(=O)COc2ccc3c(C)cc(=O)oc3c2)s1 was read as Pol iota inh inconclusive, Pol kappa inh-1 -23%, Pol beta inh-1 20µM*, Pol eta inh-1 10µM*, PI5P4Ka inh inconclusive, 12-LOX inh 0%, Pol beta inh-2 22*, Klenow counter 3, HIV RT inh -4, POLB valid 96*, Pol iota confirm 60* and Pol eta inh-2 76*.
For CS(=O)(=O)c1ccc(OCC2(CNC3CCC3)C[C@@H](O)[C@@H](O)C2)cc1 (some centres undefined) the results were 12-LOX inh 22%[176 µM].
